Screening results from PubChem BioAssay.
An excerpt weighted towards active compounds, which were near 2.9% of everything screened.
pPAFAH inh = inhibitors of human plasma PAF acetylhydrolase (pPAFAH); Q13093; recombinant pPAFAH, FP-rhodamine probe fluorescence polarization; inhibition, % at 3.39 µM; actives 1.5% (n = 330,000);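 active = inhibition above the mean inhibition across the screen plus 3 SD, cut at about 25% in these data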;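 note: inhibitors block binding of the rhodamine activity-based probe so polarization drops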
PAFAH1B3 inh = PAFAH1B3 (human) inhibition. actives 0.28% (n = 340,000). recombinant PAFAH1B3, FP-rhodamine probe, fluorescence polarization. inhibition, % at 3.39 µM. Q15102;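 active = inhibition above the screen-wide average of all tested compounds plus 3 SD, cut at about 25% in these data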
Target sequence (Q15102 whole entry, looked up): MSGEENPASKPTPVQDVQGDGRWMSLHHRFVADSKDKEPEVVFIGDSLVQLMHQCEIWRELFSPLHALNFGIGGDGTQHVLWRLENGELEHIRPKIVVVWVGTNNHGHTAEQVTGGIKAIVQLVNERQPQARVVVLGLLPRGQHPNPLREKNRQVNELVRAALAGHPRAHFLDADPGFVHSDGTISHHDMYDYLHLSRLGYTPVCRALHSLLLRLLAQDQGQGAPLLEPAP
PAFAH1B2 FP inh = inhibitors of human PAFAH1B2 | AID 492953 | inhibition, % at 3.39 µM | recombinant PAFAH1B2, FP-rhodamine activity probe, fluorescence polarization | P68402 | actives 1.2% (n = 340,000);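 active = inhibition above the mean of all tested compounds plus 3 SD, cut at about 24% in these data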
Target sequence (P68402 whole entry, looked up): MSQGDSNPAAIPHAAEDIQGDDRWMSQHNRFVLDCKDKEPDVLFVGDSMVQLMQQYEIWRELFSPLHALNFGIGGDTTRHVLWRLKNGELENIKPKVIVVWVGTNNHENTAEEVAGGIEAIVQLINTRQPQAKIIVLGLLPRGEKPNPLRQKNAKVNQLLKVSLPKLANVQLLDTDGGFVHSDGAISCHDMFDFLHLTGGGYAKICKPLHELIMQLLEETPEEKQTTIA
EBNA-1 inh = blocks EBNA-1 binding to DNA | actives 0.34% (n = 300,000) | inhibition, % at 14.8 µM | EBNA-1 DNA binding, fluorescence polarization; in the data active = inhibition above about 28%
PAFAH2 inh = PAFAH2 (human) inhibition. inhibition, % at 3.39 µM. Q99487. recombinant PAFAH2, FP-rhodamine activity probe, fluorescence polarization. actives 0.99% (n = 340,000);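 active = inhibition above the mean over all tested compounds plus 3 SD, cut at about 30% in these data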;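 note: inhibitors block probe labeling of enzyme so polarization drops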
ZTA DNA inh = blocks Epstein-Barr virus ZTA, an EBNA-1 counter-screen; P03206; ZTA-DNA binding, fluorescence polarization; inhibition, % at 11 µM; actives 0.15% (n = 320,000); in the data active = inhibition above about 33%
A number is an active result; . = inactive; / = no result shown.

SMILES	pPAFAH inh	PAFAH1B3 inh	PAFAH1B2 FP inh	EBNA-1 inh	PAFAH2 inh	ZTA DNA inh
Cc1cccc(C(C)C)c1NC(=O)CN1C(=O)NC2(CCc3ccccc32)C1=O (configuration not stated)	.	.	.	.	.	.
O=C(O)c1cccc(Cn2c(Cl)c(/C=N/Nc3ccccc3)sc2=O)c1	26.8	.	.	.	.	.
COCCN(C(=O)CCc1ccccc1OC)c1nnc(-c2cccnc2)s1	25.5	.	.	.	.	.
Cc1cc(C)c(C(=O)COC(=O)c2ccc(NC(=O)CC#N)cc2)cc1C	24.9	.	.	.	.	.
CC(=O)c1ccc(NC(=O)COC(=O)C2CC3C=CC2C3)cc1 (configuration not stated)	.	.	.	/	.	/
O=C(O)CC(NS(=O)(=O)c1ccc(Br)cc1)c1ccco1 (configuration not stated)	.	.	28	.	.	.
O=C(C1=C[C@H](c2ccc(C(F)(F)F)cc2)C[C@H](OCc2ccc(CO)cc2)O1)N1CCOCC1	.	.	.	.	.	.
CN(C)c1ccc(C(=O)OCC(=O)Nc2cccc(S(=O)(=O)N3CCCC3)c2)cc1	26.9	.	.	/	85.5	/
COc1ccc(CCNC(=O)C2CCN(S(=O)(=O)c3ccc(Cl)cc3)CC2)cc1OC	.	.	.	.	.	.
CC(C)c1ccc(NC(=O)CSc2nc3ccsc3c(=O)n2CCC(=O)O)cc1	.	.	.	.	.	.
Cc1ccc(CNS(=O)(=O)c2ccc3c(c2)OCCO3)cc1	.	.	27	.	.	.
C=C(C)CN1CCN(S(=O)(=O)c2ccc(C)c(N(C)S(=O)(=O)c3ccc(C)cc3)c2C)CC1	.	.	.	.	.	.
CC1=NN(c2cccc(F)c2)C(=O)/C1=C/c1ccc(N(C)C)cc1	.	.	.	.	.	.
O=C(C=Cc1ccccc1)c1cc(Br)ccc1O	/	.	.	/	.	/
O=C(CN1C(=O)CCC1=O)Nc1cccc2c1C(=O)NC2=O	.	.	.	.	.	.
CCOc1ccc(NC(=S)N2CCC(NC(=O)c3ccccc3C)CC2)cc1	.	.	.	.	.	.
c1ccc(SCc2cc(-c3ccccc3)no2)cc1	.	.	26	.	.	.
Cc1ccc(NC(=O)ON=C2CCCC2)cc1	.	.	.	.	.	.
Brc1ccc(N/N=C(/N=Nc2nn[nH]n2)c2ccccc2)cc1	61	.	.	.	44	.
Fc1ccc(-c2c[nH]c(=S)n2Cc2ccccc2)cc1	.	.	26.6	.	.	.
COc1cc(C(=O)NCC2CCCO2)ccc1OCc1ccc(Cl)cc1 (configuration not stated)	.	.	.	/	.	.
Cc1ccc(CCNC(=O)C2CCCN(S(=O)(=O)c3c(C)noc3/C=C/N(C)C)C2)cc1 (configuration not stated)	.	.	36.2	.	.	.
COc1ccc(C(=O)N/N=C/c2sc3ccccc3c2O)cc1	.	.	.	.	.	.
Oc1ccc(Br)cc1/C=N/n1c(COc2ccccc2)n[nH]c1=S	/	.	28	/	.	/
NC(=O)/C(=N\OC(=O)c1ccco1)c1nc(-c2ccc(Br)cc2)cs1	32	.	.	.	.	.
SMILES	pPAFAH inh	PAFAH1B3 inh	PAFAH1B2 FP inh	EBNA-1 inh	PAFAH2 inh	ZTA DNA inh
CC(C)(CO)NC(=O)C12CC3CC(CC(Br)(C3)C1)C2	.	.	26.1	.	.	.
O=C(O)c1cc(NC(=O)c2ccc(Br)cc2)cc(NC(=O)c2ccc(Br)cc2)c1	.	.	30	.	.	.
O=S(=O)(NC(=NCCc1ccc(Cl)cc1)c1ccccc1Cl)c1cccs1	.	.	47	.	.	.
O=C(CCSc1ccc(Cl)cc1)N1CCCCCC1	.	.	66	.	.	.
CC(=O)C1=C(C)NC(SCC(=O)c2ccc(Cl)cc2Cl)=C(C#N)C1c1ccco1 (configuration not stated)	28.3	.	.	.	.	.
O=C(COC(=O)Cc1ccc(Br)cc1)Nc1ccc(Cl)cn1	25.5	.	.	/	.	/
COc1ccc(CCN(C)C(=O)c2cccc(S(=O)(=O)NCc3ccccc3)c2)cc1OC	.	.	.	.	.	.
Cc1[nH]n(-c2ccccc2)c(=O)c1C(c1ccccc1[N+](=O)[O-])C(C#N)C#N (configuration not stated)	.	.	.	.	.	.
O=C(COC(=O)COc1cccc(C(F)(F)F)c1)NC(=O)NC1CCCCC1	.	.	.	.	.	.
O=C(COC(=O)c1ccc(C(F)(F)F)cc1)Nc1cccc(S(=O)(=O)N2CCCCC2)c1	.	.	.	/	.	.
C=CCC[C@H](Cc1ccc(F)cc1)C(=O)O[C@H](CNC(=O)[C@@H](CC=C)CC(=O)N(CCO)Cc1ccccc1)c1ccccc1	.	.	27	/	.	/
O=C(O)c1ccc(CNC(=O)C23CC4CC(CC(C4)C2)C3)cc1	.	.	29.0	.	.	.
O=C(CN1CCCCCCC1)Nc1cccc(Cl)c1Cl	.	.	.	.	.	.
CC(=O)Nc1ccc(NC(=O)C(C)OC(=O)C2CCN(S(=O)(=O)c3cccs3)CC2)cc1 (configuration not stated)	.	.	.	.	.	.
CCOc1cc(/C=C2\N=C(SCC)SC2=O)cc([N+](=O)[O-])c1OC(C)=O	.	.	24	.	53	.
O=c1[nH]c2cccc(F)c2n2cccc12	.	.	.	.	.	.
Cc1ccc(C(=O)Nc2ncc(C)s2)o1	.	.	.	.	.	.
O=C(O)c1cc2cc(Cl)cc(Cl)c2oc1=O	27	.	.	.	.	.
COC(=O)C1CCN(C(=O)CC(NC(=O)C(F)(F)F)c2cccs2)CC1 (configuration not stated)	.	.	.	.	.	.
Cc1cccc(C(=O)OCC(=O)NC2CC2)c1O	.	.	.	/	.	/
Cc1ccc(S(=O)(=O)c2nnn(-c3cccc(F)c3)c2N)cc1	.	.	.	.	.	.
O=c1cc(CSc2ccc(S(=O)(=O)N3CCCCC3)cn2)nc2sccn12	.	.	25	.	.	.
CC(=O)NCCNC(=O)c1ccc(Cn2c(=O)[nH]c3ccsc3c2=O)cc1	/	.	.	/	.	/
CCC(C)[C@@H]1NC(=O)N(CCCN2CCCC2=O)C1=O (some centres not stated)	.	.	.	.	.	.
CNC(=O)COC(=O)c1ccc(-c2nc3ccccc3s2)s1	.	.	.	.	.	.
O=C(CN(C(=O)CCC(=O)Nc1nccs1)c1cccc(C(F)(F)F)c1)NCC1CCCO1 (configuration not stated)	.	.	.	.	.	.
Cc1cccc(NCc2ccc(Br)cc2)n1	.	.	30	.	.	.
Cc1ccc(NC(=O)c2oc3ccc(Br)cc3c2C)cc1S(=O)(=O)N1CCOCC1	/	.	.	/	.	/
